# In the supplement of paper PMC3334620:
# The full ranking holds about 33,000 sequences; the median of “E-score (-0.5 to 0.5)” is about -0.017, and the highest 2% start at about 0.3. The full list was thinned out, with the highest values kept by preference.
# Biological target: T1, Sut1 (UniProt P53032)
# T1 sequence: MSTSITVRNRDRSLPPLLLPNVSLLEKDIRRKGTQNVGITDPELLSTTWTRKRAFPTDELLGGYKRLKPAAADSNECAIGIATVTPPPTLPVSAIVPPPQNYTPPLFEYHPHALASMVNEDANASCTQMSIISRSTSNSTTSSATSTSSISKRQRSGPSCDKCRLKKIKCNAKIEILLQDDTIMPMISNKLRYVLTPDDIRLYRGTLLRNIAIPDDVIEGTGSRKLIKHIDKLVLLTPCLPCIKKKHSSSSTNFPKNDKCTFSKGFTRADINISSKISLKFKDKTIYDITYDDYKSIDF
# Experiment: PBM E-score (8-mer binding enrichment) (E-score (-0.5 to 0.5)); higher = stronger / more preferred TF binding
# Details: protein concentration: 200 nM; construct: GST-full length
# Outline: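 Masliner-normalised scans of fluorescent anti-GST signal were the basis for scoring. That signal came from GST-tagged yeast transcription factors applied at about 100-200 nM to double-stranded universal all-10-mer Agilent arrays on fresh or once-stripped slides. Each ungapped eight-base word, pooled with its reverse complement, received an E-score from the Universal PBM Analysis Suite.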
row,Sequence,PBM E-score
1,TAAACGTA,0.131
2,ACGCTATA,-0.103
3,AATCTCTG,-0.129
4,AAAGGGTA,-0.054
5,TATATTAA,0.315
6,AGCCGGCG,-0.0364
7,CCGAGAAA,0.339
8,ATCTCGGG,0.0127
9,AGCCTAAC,-0.192
10,TGGAGCAA,-0.0175
11,CGAGGTCA,-0.0467
12,ATCTCTCC,-0.0902
13,TAAAACAA,0.207
14,AGAAAGCT,0.126
15,CTCCGAAA,0.46
16,AGACTCCG,0.47
17,ATATAAAG,0.177
18,GACCGGAC,0.364
19,CCTATCGC,-0.115
20,ACGGAGCG,0.2
21,AATTTCGG,0.242
22,ATTCTCCC,-0.0729
23,AAAAGCAA,0.242
24,GACAACGC,-0.0716
25,CACCGGAG,0.437
26,CTAATATA,0.225

row,Sequence,PBM E-score
1,AACCCCCG,-0.193
2,AGGAGGAG,-0.183
3,CTGAAGAC,-0.0142
4,CACTCCCG,-0.0356
5,TACCACCA,0.0245
6,CGGAGCTC,0.414
7,CTAACTCC,0.221
8,CACCGTGC,-0.263
9,AAAGCCCG,0.208
10,CAAGGCCC,-0.132
11,ACCGAGAA,0.229
12,ATGACTGC,0.00267
13,GAATGTCC,0.282
14,AGTTATAA,0.155
15,CATTCTGA,0.00217
16,ACTCATCG,0.0167
17,AGGACCTA,-0.0435
18,ACGTTTGA,0.132
19,CAATTCCC,0.072
20,TACAACAA,0.286
21,AGAAATGG,-0.012
22,GCTAAAAA,-0.0323
23,AGTCCGCC,0.375
24,CACAAATA,0.13
25,CAGTTCTA,-0.125
26,AATCGGCG,-0.0941
